# hNpr1 antagonist: human Npr1 receptor antagonism; hit rate 1.6% among 76,000; AID 1347048; Potency, µM (titrated, usually from 46.3 µM), for the others: top-dose activity change, negative = inhibition, most hits filed as inhibitors; HEK293 hNpr1 GloSensor cGMP, ANP-stimulated luminescence; calls by dose curve; note: nearly all actives have a fitted effect of over 60% in size
#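 Compound pre-incubated 30 min at room temperature on GloSensor-loaded HEK293 cells stably carrying hNpr1 and the pGS-40F cGMP biosensor. Stimulation uses hNppA at 0.1 nM final; luminescence is taken at baseline and 20 min post-agonist.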
# NIH3T3 tox: NIH 3T3 cell cytotoxicity | NIH 3T3 viability, CellTiter-Glo ATP luminescence, 48-72 h | Potency, µM (series often up to 96.7 µM), inactives show top-dose activity change, negative = cytotoxicity, usual class: inhibitors | hit rate 4.3% among 94,000 | AID 1345082; note: nearly all actives have a fitted effect of over 55% in size
#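 ATP-dependent luminescence (CellTiter-Glo) served as the viability signal for NIH 3T3 cells treated with compound for 48 or 72 hr at 37 °C.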
# Luciferase inh: inhibitors of firefly (Photinus pyralis) luciferase | P08659 | purified P. pyralis luciferase, luminescence, biochemical | Potency, µM (doses to about 115 µM), actives largely listed as inhibitors | hit rate 2.5% among 76,000; note: nearly all actives have a fitted effect of over 65% in size
# Target sequence (P08659 whole entry, looked up): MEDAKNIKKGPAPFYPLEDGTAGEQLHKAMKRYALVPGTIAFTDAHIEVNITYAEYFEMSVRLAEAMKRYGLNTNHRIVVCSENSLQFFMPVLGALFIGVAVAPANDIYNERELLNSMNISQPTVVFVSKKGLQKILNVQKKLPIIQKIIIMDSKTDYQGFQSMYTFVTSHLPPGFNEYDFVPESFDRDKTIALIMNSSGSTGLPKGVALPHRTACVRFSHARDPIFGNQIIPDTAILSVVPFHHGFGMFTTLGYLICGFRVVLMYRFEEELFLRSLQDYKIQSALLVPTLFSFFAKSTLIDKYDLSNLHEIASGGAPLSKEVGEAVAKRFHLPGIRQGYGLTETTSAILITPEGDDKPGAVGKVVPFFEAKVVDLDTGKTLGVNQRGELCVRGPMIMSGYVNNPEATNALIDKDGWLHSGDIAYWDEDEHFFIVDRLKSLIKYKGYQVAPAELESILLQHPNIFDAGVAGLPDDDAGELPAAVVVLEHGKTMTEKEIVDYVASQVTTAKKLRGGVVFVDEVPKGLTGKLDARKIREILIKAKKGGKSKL
#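 Purified 10nM P. pyralis luciferase with 10uM D-luciferin and 10uM ATP in 50mM Tris acetate pH 7.5, 10mM Mg acetate, 0.01% Tween-20, 0.05% BSA. qHTS titration; luminescence read by CCD imager.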
# HEK293 tox: HEK 293 cell cytotoxicity. HEK 293 viability, ATP luminescence (CellTiter-Glo), 48-72 h. Potency, µM (highest dose often 115 µM), inactives show at the top dose activity change, negative = cytotoxicity, usual class: inhibitors. hit rate 6.6% among 94,000. AID 1345083; note: nearly all actives have a fitted effect of over 60% in size
#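 Cells seeded first (HEK 293, 250 cells/well), then compound added by pintool. Incubation ran 48 or 72 hr at 37 degree Celsius. CellTiter-Glo was added and luminescence imaged after 10 min at room temperature.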
# * hit, by the source's call; i = inactive; u = inconclusive; x = no result shown; ! = a repeat was not active; [ ] = remark or other dose. Most compounds without a hit are left out; they make up all but 11% or so of the library. Unless noted, calls come from the whole dose curve; as a rule, active = well fitted curve in the direction sought with a large enough effect; inconclusive = small, poorly fitted or top-dose-only effect, or another doubt; inactive = no such curve, though single readings can be large; an effect the other way counts as inactive or inconclusive. % is set by controls: 0 for no effect and ±100 for the full control effect; potency is the fitted concentration of half-maximal effect.
SMILES,hNpr1 antagonist,NIH3T3 tox,Luciferase inh,HEK293 tox
Cc1noc(-c2ccc3c(c2)OCO3)c1C(=O)NCCc1cccc(Cl)c1,-15%,u,i,u
COc1ccc(C(=O)N2CCOCC3(CN(Cc4cccc(Cl)c4)C3)C2)cc1OC,-2%[70.6 µM],u,i,45µM*
CN(Cc1ccc(-c2ccccc2)cc1)Cc1ccnn1C,20µM*,u,u,25µM*
COc1ccc(CN2C(=O)COC[C@H]2C(=O)Nc2ccc(OC)c(C(F)(F)F)c2)cc1,u,u,i,45µM*
COc1ccccc1OCCC1CCN(C(=O)NCC(C)C)C1 (stereo not drawn),-10%,-17%,i,i
O=C1NC2(CCN(CC3CCCCC3)CC2)COc2ccccc21,4%[70.6 µM],79µM*,i,35µM*
c1cnn(CCC2CCN(Cc3ccc4[nH]ccc4c3)CC2)c1,6%,i,i,i
Cc1noc2c(NCCN3CCOCC3)cc(-c3cccc(C(F)(F)F)c3)nc12,0%[70.6 µM],u,i,u
Cc1noc(C)c1-c1cc2c(cc(C)n2C)c(-c2ccc(CO)cc2)n1,1%[70.6 µM],32µM*,i,u
O=C(NCc1cccc(C(F)(F)F)c1)C1CCN(Cc2ccccc2-c2ccccc2F)CC1,x,u,x,25µM*
Cc1cccc(-c2ncc(CN(CCN3CCOCC3)Cc3ccco3)cn2)c1,5%,-23%,i,u
COc1ccccc1NC(=O)c1cc(-c2ccccc2C(F)(F)F)nc2c1cnn2C,x,u,x,45µM*
C[C@H]1CCCN1C(=O)c1nnc(COc2ccc(Cl)cc2)n1-c1ccccc1,-15%[70.6 µM],3.2µM*,i,79µM*
O=C(c1ccccc1Cl)N1CCc2nc(-c3ccccc3)nc(-c3ccc(Cl)cc3)c2C1,-20%,u,i,u
O=C(CN1C(=O)NC(c2ccc(Cl)cc2)C2=C1COC2=O)Nc1ccc(Cl)cc1F (stereo not drawn),-26%,35µM*,i,u
O=C(c1ccc(Cl)cc1)N1CCN(c2ccc3nnc(-c4ccccc4)n3n2)CC1,x,45µM*,x,u
Cc1nn(-c2ccccc2)c2c1C(C1CC1)N(C1CN(C(=O)c3ccc(F)cc3)C1)C2=O (stereo not drawn),x,u,x,45µM*
COCCn1nc2n(c1=O)CCN(C(=O)Cc1c[nH]c3ccccc13)CC2,0%,4%,i,4%
COc1ccccc1NC(=O)Cn1c(N(C)Cc2ccccc2)nc(C)cc1=O,-26%,u,i,u
Cc1ccc(CN(C)CC(=O)N2CC[C@@](C)(O)[C@@H](O)C2)cc1,8%,i,i,i
COc1ccc2nc3n(c2c1)[C@@H](CNC(=O)NC(C)C)COC3,-1%[70.6 µM],4%[138 µM],i,1%[172 µM]
Cc1cccc(CNC(=O)c2c(C)noc2-c2ccc3c(c2)OCO3)c1,-3%,-13%,i,u
OCc1ccc(CN2CCCC(CCc3c(F)cccc3F)C2)o1 (stereo not drawn),-5%,-13%,i,u
CN(Cc1ccccc1)C(=O)c1ccc2c(c1)NC(C)(CNCc1ccccc1)CO2 (stereo not drawn),-7%[70.6 µM],89µM*,i,u
CN1C(=O)CCC2(CNC(=O)c3ccncc3)CCCC=C12 (stereo not drawn),7%,0%,i,0%
SMILES,hNpr1 antagonist,NIH3T3 tox,Luciferase inh,HEK293 tox
O=C(O)CCC(=O)N1Cc2ccccc2CC2(CCCCN2Cc2ccccc2)C1 (stereo not drawn),x,i,x,-5%
CC(=O)c1cccc(NC(=O)Cn2c(N3CCc4ccccc4C3)nc(C)cc2=O)c1,-22%,u,i,45µM*
O=C(c1ccc(Oc2ccccc2)cc1)N1CCc2c(n(Cc3cccnc3)n(-c3ccccc3)c2=O)C1,-16%,u,i,-23%
COc1ccc(NC(=O)N[C@@H]2C=C[C@@H](c3c(C)nn(-c4ccccn4)c3C)C2)cc1,-19%[70.6 µM],112µM*,u,71µM*
O=C(NCc1cccnc1)c1ccc(-c2ccc(N3CCSCC3)nc2)cc1,11µM*,4.5µM*,u,10µM*
Cc1ccccc1C(=O)N1CCCCC12Cc1ccccc1NC2=O (stereo not drawn),15%[70.6 µM],u,i,112µM*!
O=C1Nc2ccccc2CC12CCN2Cc1ccc(OC(F)(F)F)cc1 (stereo not drawn),-15%,u,i,45µM*
COc1ccc(NC(=O)N2c3ccccc3CC2c2nc(C3CC3)no2)c(C)c1 (stereo not drawn),-12%,-27%,i,u
Cc1cc(Cl)ccc1S(=O)(=O)N1CCC(Oc2ccc(C(N)=O)cn2)CC1,u,u,i,25µM*
O=C(c1ccncc1)N1CCCN(c2ccnc3ccnn23)CC1,x,-30%[138 µM],x,-20%[172 µM]
C=CCO[C@@H]1CCN2C(=O)c3cc(-c4ccc(F)cc4F)ccc3NC(=O)[C@H]12,-1%[70.6 µM],-13%[174 µM],i,112µM*
COc1ccccc1-c1cccc(CN2CCC(NC(=O)c3ccc(F)cc3)CC2)c1,x,u,x,40µM*
O=C(O)c1ccc([S+](=O)([O-])N2CC(COc3ccccc3)C3(CN(c4ccccc4)C3)C2)cc1 (stereo not drawn),-14%,32µM*,i,-32%
CCN(C(=O)Cn1cccc1-c1nc(-c2ccc(OC)c(F)c2)no1)c1ccccc1,-3%,u,i,45µM*
c1cc(-c2cc(-c3cn[nH]c3)cn3cncc23)ccn1,1%[70.6 µM],28µM*,i,35µM*
COc1ccc(OC)c(NC(=O)Nc2cccc(-c3ccc(N4CCCCC4)nn3)c2)c1,13µM*,-22%,0.25µM*,u
Cc1cc2nc3n(c(=O)c2n1CC(=O)NCc1ccc(Cl)cc1)CCCC3,2%,-24%,i,-4%
O=C1NCCOCCCN(Cc2cccc(F)c2)[C@H]2CCCC[C@@H]12,-1%,i,i,i
O=C1COc2ccc(OCc3cncs3)nc2CN1Cc1ccc(F)cc1,-23%[70.6 µM],u,i,112µM*
CC(C)CC(=O)N1CC(c2nnc(C(C)C)o2)C2(CCOCC2)C1 (stereo not drawn),0%,-15%,i,-11%
COCc1cc(C[C@@H]2CC[C@H](O)[C@@H](CNCc3ccccc3)O2)no1,-3%[70.6 µM],i,i,i
O=c1[nH]c(C2CCCN(Cc3cccc(-c4ccc(F)cc4F)c3)C2)nc2ccc(F)cc12 (stereo not drawn),u,u,i,40µM*
Cc1ccc(NC(=O)Cn2c(-c3ccc(F)cc3)nc(C)c(CCO)c2=O)c(Cl)c1,-13%,-23%,i,u

# Screens: PubChem, National Center for Advancing Translational Sciences (NCATS)
